An excerpt weighted towards active compounds, which were near 1.3% of everything screened.
NPR1 activator = GC-A (human) enzyme activation; P16066; HEK293 GC-A cells, cGMP TR-FRET, EC30 ANP; 0% at EC30 ANP, 100% saturating ANP; activation, % at 10 µM; 0.14% of 370,000 active; AID 1671463; in the data active = activation above about 40%
KLK7 zymogen act = activators of human kallikrein-7 zymogen. P49862. purified proKLK7, EDANS-DABCYL substrate fluorescence; 100% is mature enzyme control, 0% vehicle. activation, % at 7 µM. 0.9% of 370,000 active. AID 652039;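 active = activation above the mean of all tested compounds plus 3 SD, computed per campaign excluding outliers beyond control limits, cut at about 13% in these data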
HIF activator = HIF pathway transcriptional activation. U2OS HRE-luciferase reporter, luminescence; normalized: DMSO 0%, desferrioxamine 100%. activation, % at 7.5 µM (by protocol). 0.32% of 300,000 active;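 active = mean activation of at least 10% of the iron chelator positive control signal, with at least half of replicates also reaching 10%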
NPR2 activator = GC-B (human) receptor activation; P20594; HEK293-GC-B cells, CNP EC30, cGMP TR-FRET; 0% at EC30 CNP, 100% saturating CNP; activation, % at 10 µM; 0.11% of 370,000 active; AID 1920062;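 active = activation at 10 µM reaching about 35% in either raw or pattern-adjusted values, limit read from the data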
A number is an active result; - = inactive; . = no result shown; + = active, no number.

SMILES | NPR1 activator | KLK7 zymogen act | HIF activator | NPR2 activator
Cc1ccc(NC(=S)N/C(=N/S(=O)(=O)c2ccccc2)c2ccccc2)cc1 | - | - | 10.3 | -
O=C(CSc1nnc(-c2ccccc2F)o1)OCc1ccccc1 | 61 | - | - | -
Cc1ccc(Nc2cc(C)nn2-c2nc(C)cc(=O)[nH]2)cc1 | . | . | 216 | .
COc1ccc2cc(C(N)=O)c(=Nc3ccccc3)oc2c1 | - | - | - | -
COc1ccccc1CC(=O)NNC(=O)c1cccs1 | - | - | - | -
O=C(NCc1ccc(C(=O)NCC2CCCO2)cc1)c1cccc(Br)c1 (stereo not given) | - | - | . | -
CC1CCN(C(=O)CN(c2ccc3c(c2)OCO3)S(C)(=O)=O)CC1 | - | - | - | -
O=C(Nc1ccc(F)cc1)c1ccc2c(c1)S(=O)(=O)N=C1CCCCCN12 | - | - | . | -
Cc1onc(-c2ccccc2Cl)c1C(=O)Nc1ccccc1C(N)=O | - | - | - | -
CCC[C@H]1[C@@H](OC(=O)NC2CCC2)CC[C@@]23CCCN2C(=O)CCC[C@@H]13 | - | . | . | -
O=C(NNC(=O)C(O)(c1ccccc1)c1ccccc1)C1CC1 | - | - | 31 | -
CCCCN(CC)CCNC(=O)c1cc2cc3ccc(Cl)cc3nc2o1 | - | - | - | -
CCC(=O)N1CCN(c2nc3ccc(Br)cc3s2)CC1 | - | - | 12 | -
C/C(=N\NC(=O)c1nnn(-c2nonc2N)c1-c1ccccc1)c1ccccc1O | - | - | 33 | -
CCCCn1c(=O)[nH]c(=O)c2c1nc(-c1ccc(OCCC)c(OCC)c1)n2C | - | - | - | -
Oc1c(C(Nc2ccccn2)c2ccccn2)ccc2cccnc12 (stereo not given) | - | - | 14 | -
COc1ccc(NC(=O)c2cccs2)cn1 | - | - | 18.7 | -
O=[N+]([O-])c1ccc(OCCCCCN2CCOCC2)cc1 | - | - | - | -
O=C(Cn1ncc2c3ccccc3n(Cc3ccccc3F)c2c1=O)NCC1CCCO1 (stereo not given) | - | - | - | 36
COc1cc(/C=N/n2c(-c3cc(-c4ccccc4)n[nH]3)n[nH]c2=S)ccc1OCc1ccccc1 | - | - | . | -
Cc1csc(NC(=O)c2cc3c(s2)-c2ccccc2OC3)n1 | - | - | - | -
Cc1ccccc1NC(=O)c1ccc2c(c1)N(C)CCS2 | - | - | - | -
O=C(CN(CCc1ccccc1)S(=O)(=O)c1cccs1)N1CCOCC1 | - | - | . | -
COC(=O)[C@]12C=CCN1[C@@H](c1ccc(C(F)(F)F)cc1)c1c(c3ccccc3n1S(=O)(=O)c1ccc(C)cc1)C2 | - | - | . | -
CC(=O)c1cccc(NC(=O)CSC(=O)c2ccccc2)c1 | - | - | 30.1 | -
SMILES | NPR1 activator | KLK7 zymogen act | HIF activator | NPR2 activator
Cc1ccc(S(=O)(=O)N2CCCC(C(=O)Nc3c(C)n(C)n(-c4ccccc4)c3=O)C2)cc1C (stereo not given) | - | - | . | -
COc1ccc(-c2cc(C(F)(F)F)nc(SCC(=O)N3CC(C)OC(C)C3)n2)cc1OC (stereo not given) | - | - | - | -
CCNc1nc(Cl)nc(NNC(=O)C(C)Oc2ccccc2)n1 (stereo not given) | - | - | 236.0 | -
N/C(=N\OC(=O)c1cccs1)c1ccc(Cl)cc1 | - | - | 12 | -
CCCCC(=O)NC(c1ccc(Cl)cc1Cl)c1ccc2cccnc2c1O (stereo not given) | - | - | 28 | -
ClCc1nnc(-c2cc3c(s2)CCCC3)o1 | 53.9 | - | - | -
COc1cc2cc(Oc3ccc4ccc(=O)oc4c3)c(=O)oc2cc1OC(=O)/C=C/c1ccccc1 | - | - | - | -
Cc1cc(C(=O)Nc2ccc(F)cc2)n(-c2ccccc2)n1 | - | - | . | -
COc1ccccc1-n1c(SCC(=O)Nc2cccc(S(N)(=O)=O)c2)nc2ccccc2c1=O | - | - | - | -
COc1ccc(C(=O)NC2=Nc3ccccc3N=C(C)C2c2ccccc2)cc1 (stereo not given) | - | - | 25 | -
CCCOC(=O)CSc1nnc(-c2ccc(Cl)cc2Cl)o1 | 63 | - | - | -
Cc1c(NC(=O)c2cc3c(s2)-c2ccccc2OC3)cccc1[N+](=O)[O-] | - | - | - | 59
O=C(N[C@@H]1CCCc2c1cnn2-c1ccc(F)cc1F)c1ccccn1 | - | . | . | -
Cn1c(SCC(=O)Nc2ccccc2)nnc1-c1ccc(NC(=O)CCc2ccccc2)cc1 | - | - | 26 | -
C/C(=N\NC(=S)NC(C)C)c1ccccc1 | - | - | - | -
COc1ccc(NC(=O)CCC(=O)Nc2cc(OC)c(NC(=O)c3cccs3)cc2OC)cc1 | - | - | - | -
Nc1nc(NC(=O)c2ccccc2)nn1-c1ccccc1 | - | - | - | -
CCCn1c2ccccc2c2cnn(CC(=O)NC3CCC(C)CC3)c(=O)c21 (stereo not given) | - | - | - | -
O=C(Nc1cccc(NC(=O)c2ccccc2Cl)c1)c1ccco1 | - | - | - | -
O=C(Nc1ccc(Cl)cc1)Nc1ccccc1C(=O)N1CCCC1 | - | - | . | -
Cc1ccc2[nH]c(C(=O)N/N=C/c3ccccc3O)c(C)c2c1 | - | - | 169 | -
CCOC(=O)[C@]12CCCCC/C=C\1N(Cc1ccc(OC)cc1)C(=O)[C@H]2CC(=O)N1CCN(C(=O)c2ccco2)CC1 | - | - | . | -
CC(C)=CCOc1ccc2ccc(=O)oc2c1 | - | - | - | -
C=CCNC(=S)N(C)[C@H]1C[C@H]2c3[nH]c4cccc(-c5cccc(F)c5)c4c3CCN2C(=O)[C@H]1[C@H](C)O | - | - | . | -
NC(=S)Nc1cccc2cc3ccccc3cc12 | - | - | - | -
SMILES | NPR1 activator | KLK7 zymogen act | HIF activator | NPR2 activator
COc1ccc(-c2oc3c(c2C(=O)OCCO)C(OCCO)CCC3)cc1 (stereo not given) | - | - | . | -
CCn1cnc2c1c(=O)n(CC(=O)NCc1ccccc1)c(=O)n2Cc1ccccc1 | - | - | - | -
CC(C)c1ccc(N(C(=O)c2snc(C(N)=O)c2N)C(C(=O)NC2CCCC2)c2ccncc2)cc1 (stereo not given) | - | - | 44 | -
O=Cc1c(Sc2ccccc2)nc2ccccn2c1=O | - | - | - | -
COc1ccc(COc2cc(-c3cccc(OC)c3)nc3ccc(NC(=O)C(C)C)cc23)cc1 | 52.5 | - | - | 54.8
O=C(NCc1ccco1)c1ccc(COc2cc(Cl)ccc2Cl)cc1 | 40.7 | - | - | -
O=C1OCc2cc(NC(=O)C34CC5CC(CC(C5)C3)C4)ccc21 | - | - | 827.8 | -
